PubChem BioAssay AID463173 (ICCB-Longwood Screening Facility, Harvard Medical School, 2010)
The whole screen tested about 52,000 compounds, of which about 4,300 (8.3%) were called active. This excerpt belongs to a sample that is enriched for actives. A number with no mark means an inactive call. No stated cut-off is given here; in the data, active means survival mostly below about 52% (no sharp cut-off); inactive means mostly above about 56%.

System: DeltatarO mutant
Test: S. aureus survival, RN4220 and DeltatarO strains – OD600, teichoic acid synthesis inhibitors, primary screen (AID 463173)
Details: S. aureus RN4220 wild type/DeltatarO growth, OD600, 18 h, stronger effect = lower value, screened at 18.75 µg/mL (by protocol)

Row | Structure (SMILES) | survival
1 | CCc1ccc(NC(=O)N2CCN(C(=O)c3nsc4ccccc34)CC2)cc1 | 87%
2 | Cc1ccc(-c2cn3nc(N4CCCC(C(=O)NCc5ccc(F)cc5)C4)sc3n2)cc1 (configuration not stated) | 86%
3 | Cc1cc(C(=O)N2CCN(c3ccccc3)CC2)c2c(C)nn(-c3cccc(F)c3)c2n1 | 91%
4 | Cc1ccc(-n2nc(C(=O)N3CCN(c4ccccc4F)CC3)c(=O)n(C)c2=O)cc1 | 93%
5 | CSc1ncc(C(=O)N2CCN(c3cccc(Cl)c3)CC2)c(C)n1 | 0% (active)
6 | COc1ccc(CN2CCc3c(c(=O)n4ncc(C(=O)N5CCN(c6ccccc6F)CC5)c4n3C)C2)cc1 | 88%
7 | COc1ccc(C(=O)c2cn(Cc3ccccc3OC)c3cc4c(cc3c2=O)OCO4)cc1 | 95%
8 | COc1cc(C(=O)Nc2sc3c(c2C(N)=O)CCC(C)C3)cc(OC)c1OC (configuration not stated) | 53%
9 | O=C(Nc1cccc(F)c1)C1CCN(c2nc3ccccc3nc2C(F)(F)F)CC1 | 83%
10 | CCOc1ccccc1NC(=O)c1cc(S(=O)(=O)NC2CCCC2)ccc1F | 81%
11 | Cc1cc(Nc2cccc(C(F)(F)F)c2)ncn1 | 54%
12 | CCc1ccc(Nc2nc(N)nc(CSc3nc4ccccc4s3)n2)cc1 | 21% (active)
13 | CCOc1ccc(CNC(=O)c2ccc3c(Cl)c4c(nc3c2)CCCC4)cc1 | 75%
14 | Cc1nn2c(C)c(C(=O)NCCc3ccccc3)cnc2c1-c1ccccc1 | 81%
15 | Cc1ccc(S(=O)(=O)Nc2ccc3nc(-c4ccc(F)cc4)oc3c2)cc1 | 11% (active)
16 | O=C(NCc1ccc2c(c1)OCO2)c1ccc2c(c1)N(Cc1c(F)cccc1Cl)C(=O)c1ccccc1S2 | 86%
17 | COc1ccc(-c2cnnn2-c2ccc(NC(=O)c3ccc(S(=O)(=O)N(C)C)cc3)cc2)cc1 | 81%
18 | CCCCC1CCC(C(=O)N2CC(=O)Nc3ccc(Cl)cc3C2c2ccc(F)cc2)CC1 (configuration not stated) | 40% (active)
19 | O=C(CN1C(=O)COc2ccc(S(=O)(=O)N3CCCCCC3)cc21)NCc1ccc(Cl)cc1 | 113%
20 | Cc1csc2nc(-c3cccc(NC(=O)C(C)C)c3)cn12 | 73%
21 | Cc1c(Cl)cccc1NC(=O)CC(c1ccc(F)cc1)N1Cc2ccccc2C1=O (configuration not stated) | 37% (active)

Row | Structure (SMILES) | survival
22 | Cc1ccc(CN(Cc2ccco2)C(=O)COc2ccc(C)c(C)c2)cc1 | 68%
23 | CCOc1ccc(CNC(=O)c2ccc3c(c2)nc2n3CCOC2)cc1 | 90%
24 | Cc1cc(=O)n(Cc2ccccc2Cl)c2c1c(C)nn2-c1ccccc1 | 100%
25 | Cc1ccccc1OCC(=O)Nc1nnc(S(=O)(=O)N(C)c2ccccc2)s1 | 67%
26 | Cc1cccc(CS(=O)(=O)c2ncc(Cl)c(C(=O)NCc3ccccc3)n2)c1 | -1% (active)
27 | COc1ccc(-c2noc(CC(=O)N(C)c3cccc(C)c3)n2)cc1 | 68%
28 | Cc1ccc(NC(=O)CN2C(=O)COc3ccc(S(=O)(=O)N4CCCCCC4)cc32)cc1Cl | 67%
29 | O=C(C1CC(c2ccccc2O)=NO1)N1CCCC1 (configuration not stated) | 91%
30 | CCn1c(=O)cc(SCC(=O)NCc2cccc(Cl)c2)c2ccccc21 | 38% (active)
31 | COc1ccccc1/C=C(\C#N)C(=O)NCC1CCCO1 (configuration not stated) | 129%
32 | Cc1cccc(Cc2c(C)nc3nc(SCC(=O)NC4CCCCC4)nn3c2C)c1 | 40% (active)
33 | CCOc1ccc(-c2cnc(NCc3cccc(Cl)c3)n2C)cc1 | 30% (active)
34 | COc1ccc(OC)c(NC(=O)Nc2c(C)n(C)n(-c3ccccc3)c2=O)c1 | 88%
35 | CSc1ccc(C2c3c(oc4ccc(F)cc4c3=O)C(=O)N2c2ccc(C)cn2)cc1 (configuration not stated) | 81%
36 | CCc1ccc2[nH]c(=O)c(CNC3CCCC3)cc2c1 | 86%
37 | COc1ccc(-c2cc(C)nc3c(-c4ccc(OC)c(OC)c4)c(C)nn23)cc1 | 63%
38 | Cc1ccc(Cn2c(CNS(=O)(=O)c3ccc(Cl)s3)nc3cccnc32)cc1 | 124%
39 | Cc1cc(C)c(Nc2nn3c(=O)c4cc5c(cc4nc3s2)OCO5)c(C)c1 | 51%
40 | COc1ccccc1N1CCN(C(=O)c2cc3c(-c4ccccc4F)nn(C)c3s2)CC1 | 46% (active)
41 | COc1ccccc1NC(=O)N1CCN(Cc2nc3ccc(C)cc3o2)CC1 | 84%
42 | Cc1cccc(-c2noc(-c3ccccc3OCC(=O)Nc3ccccc3[N+](=O)[O-])n2)c1 | 94%

Row | Structure (SMILES) | survival
43 | Cc1oc(-c2ccccc2F)nc1CS(=O)CC(=O)NC(C)C (configuration not stated) | 89%
44 | CCOC(=O)c1cc(OC(=O)c2cccc(F)c2)n(-c2ccccc2)n1 | 61%
45 | O=C(NCCC1=CCCCC1)c1ccc2c(c1)N(Cc1cccc(Cl)c1)C(=O)c1ccccc1S2=O (configuration not stated) | 37% (active)
46 | CCOC(=O)Cn1c(=O)n(C2CCCCC2)c2nc(-c3ccc(C(C)C)cc3)nc(C(N)=O)c21 | 61%
47 | CCNS(=O)(=O)c1cccs1 | 96%
48 | Cc1cc(F)ccc1NC(=O)c1sc2nc(-c3cccs3)ccc2c1N | 45% (active)
49 | O=C(OCc1cc(=O)n2nc(-c3cccs3)sc2n1)c1ccccc1Br | 75%
50 | COc1ccc(OC)c(NC(=O)CCNS(=O)(=O)c2cccc3nsnc23)c1 | 49%
51 | CCN1CCN(CCC(=O)Nc2ccc3c(c2)CCC3)CC1 | 95%
52 | Cc1ccc2oc(=O)n(CCCOc3ccccc3Cl)c2c1 | -4% (active)
53 | Cc1ccc(NS(=O)(=O)c2ccc3c(c2)CCN3C(=O)C2CC2)c(C)c1 | 58%
54 | COc1ccc(OC)c(NC(=O)Nc2cccc(OCc3cc(=O)n4cc(C)ccc4n3)c2)c1 | 101%
55 | O=C(CC(NCc1ccccc1)C(=O)O)NC1CCCCC1 (configuration not stated) | 102%
56 | COc1ccccc1NC(=O)c1c(-c2ccc(C)cc2)nnc2ccccc12 | 105%
57 | COc1ccc(Cn2ccc3nc(C)c(C(=O)NCc4ccc(OC)cc4OC)cc3c2=O)cc1 | 25% (active)
58 | Cc1ccccc1-c1ccnc2[nH]n(-c3ccccc3)c(=O)c12 | 47% (active)
59 | CCCCNC(=O)C(CC)Sc1nnc(-c2ccc(F)cc2)c(-c2ccc(F)cc2)n1 (configuration not stated) | 83%
60 | COc1ccc(NC(=O)C(Cc2ccccc2)n2cccc2)cc1OC (configuration not stated) | 79%
61 | CCN(CC)S(=O)(=O)c1ccc2c(c1)N(CC(=O)N(C)Cc1ccccc1)C(=O)CO2 | 82%
62 | Cc1ccc2oc(-c3ccc(NC(=O)CCC(=O)O)cc3)nc2c1 | 86%
